GAA glycogen = inhibitors or activators of human alpha-glucosidase glycogen cleavage; recombinant GAA, glycogen substrate, Amplex Red glucose oxidase fluorescence; Potency, µM (doses to about 76.4 µM), without a hit: at the top dose activity change, negative = inhibition, usual class: inhibitors; 300,000 compounds, 0.38% hits;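 also: potency is read from the fitted curve at half-maximal effect; 0% = full enzyme reaction and -100% = no-enzyme basal signal; the screen sought inhibitors and activators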
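Recombinant human alpha-glucosidase (4 nM final) hydrolysed bovine liver glycogen (30 ug) for 40 min at 37 C in pH 5.0 citrate/phosphate with 0.01% Tween-20. Released glucose detected by glucose oxidase/Amplex Red, Ex 573/Em 610 nm. Compounds up to 77 uM; AC50 from Hill fits.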
GAA inh = inhibitors of human lysosomal alpha-glucosidase; P10253; purified human GAA, 4-MU-alpha-glucoside fluorescence; Potency, µM (top dose mostly 76.9 µM), inactives show at the highest dose activity change, negative = inhibition, actives largely listed as inhibitors; 200,000 compounds, 0.005% hits; AID 1466;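 also: potency is read from the fitted curve at half-maximal effect; plate controls were uninhibited enzyme wells for no effect and no-enzyme background for full effect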
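Read-out is 4-methylumbelliferone fluorescence (Ex 365/Em 440 nm) after NaOH/glycine stop at pH 10. Enzyme 4 nM, substrate 400 uM, pH 5.0 citrate buffer, 20 min room temperature; AC50 from Hill-equation concentration-response.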
GLA spleen mod = inhibits or activates alpha-galactosidase in human spleen homogenate; Potency, µM (top dose mostly 80 µM), for inactives: top-dose activity change, negative = inhibition, hits mostly inhibitors; 240,000 compounds, 0.008% hits; human spleen homogenate, 4MU-alpha-Gal fluorescence, 40 min; P06280;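 also: potency is read from the fitted curve at half-maximal effect; 0% = enzyme with vehicle and -100% = no enzyme basal signal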
Target sequence (P06280 32-429 limits assumed): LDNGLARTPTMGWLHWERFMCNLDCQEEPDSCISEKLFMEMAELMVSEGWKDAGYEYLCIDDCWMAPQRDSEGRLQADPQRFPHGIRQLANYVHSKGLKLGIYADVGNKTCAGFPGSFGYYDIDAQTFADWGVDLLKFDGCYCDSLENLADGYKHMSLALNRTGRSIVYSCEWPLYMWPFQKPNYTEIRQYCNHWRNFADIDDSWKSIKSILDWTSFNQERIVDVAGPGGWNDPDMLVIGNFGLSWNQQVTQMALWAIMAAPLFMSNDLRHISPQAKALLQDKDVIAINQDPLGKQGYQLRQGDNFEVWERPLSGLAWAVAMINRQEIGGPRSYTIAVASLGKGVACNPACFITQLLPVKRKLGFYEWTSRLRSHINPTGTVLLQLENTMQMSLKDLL
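Human spleen homogenate (1 ug) was the enzyme source, with 4-methylumbelliferyl-alpha-D-galactopyranoside (1 mM final) in pH 5.0 citrate buffer with 0.01% Tween-20. Compounds were titrated; after 40 min at 37C, NaOH/glycine stop, 4-MU fluorescence read; AC50 from Hill fits.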
GLA inh pH 4.5 = inhibitors of human alpha-galactosidase A at pH 4.5 | AID 1467 | 230,000 tested, under 10 active | activity change, negative = inhibition, % at 105 µM | purified enzyme, 4-MU-alpha-Gal fluorescence, pH 4.5 | P06280;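 also: 0% = full activity with enzyme and -100% = basal without enzyme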
N370S GC = N370S glucocerebrosidase modulation, Gaucher chaperone candidate. P04062. 330,000 compounds, 0.092% hits. Potency, µM (top dose mostly 59.4 µM), without a hit: at the highest dose activity change, negative = inhibition, most hits filed as inhibitors. N370S GC spleen homogenate, 4MU-glucoside fluorescence;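 also: potency is read from the fitted curve at half-maximal effect; 0% = full enzyme activity and -100% = no enzyme basal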
GAA spleen mod = inhibitors or activators of human alpha-glucosidase in spleen homogenate; AID 2112; P10253; human spleen homogenate, 4-MU-alpha-glucoside fluorescence; 240,000 compounds, 0.006% hits; Potency, µM (highest dose often 79.9 µM), for the others: at the top dose activity change, negative = inhibition, usual class: inhibitors;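 also: potency is read from the fitted curve at half-maximal effect; 0% = enzyme with vehicle and -100% = no enzyme basal signal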
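Enzyme source: human spleen homogenate, 1 ug/well. Buffer 50 mM citric acid/K phosphate pH 5.0, 0.01% Tween-20. 4-MU-alpha-glucoside 1 mM; 37 C x 40 min; NaOH/glycine stop; fluorescence.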
Starred values were filed as active, the others as inactive; ? = inconclusive; · = not tested or not shown; [ ] = remark or other dose. Sampled rows, rich in hits. Any-hit rate of the full collection: about 0.43%. Calls follow the shape of the dose curve; as a rule, active = well fitted curve in the direction sought with a large enough effect; inconclusive = small, poorly fitted or top-dose-only effect, or another doubt; inactive = no such curve, though single readings can be large; an effect the other way counts as inactive or inconclusive.

SMILES	GAA glycogen	GAA inh	GLA spleen mod	GLA inh pH 4.5	N370S GC	GAA spleen mod
N[C@@H](Cc1cc(-c2ccc(Cl)cc2Cl)cc(CP(=O)(O)O)c1O)C(=O)O	·	·	-6%	-5	11%	11%
Cc1ccn2c(NC3CCCC3)c(-c3ccccn3)nc2c1	?	-2%	7%	0	-12%	5%
CC(C)C[C@H](NC(=O)[C@H](Cc1cnc[nH]1)NC(=O)[C@@H](N)Cc1cnc[nH]1)C(=O)NCC(=O)NCC(=O)N[C@@H](C)C(=O)N[C@@H](CCCCN)C(=O)N[C@@H](CCC(N)=O)C(=O)N[C@@H](C)C(=O)NCC(=O)N[C@@H](CC(=O)O)C(=O)N[C@H](C(=O)O)C(C)C	·	·	-9%	·	-8%	-2%
COc1ccc(C(=O)NNC(=S)NC(=O)c2cccnc2)cc1	40µM*	4%	1%	-2	-12%	-3%
CCOc1ccc(-n2c(SCc3nc(-c4ccc(OC)cc4)no3)nnc2-c2ccncc2)cc1	11%[76.3 µM]	·	·	·	·	·
CCc1nnc(N/N=C/c2ccc(N3CCC(C)CC3)c([N+](=O)[O-])c2)n1N	?	2%	-6%	-7	?	-15%
Cc1ccc(/C=C/C2=C[C@]3(C)C[C@]2(C)[C@H](c2ccc(C)cc2)CC3=O)cc1	·	·	6%	-2	-15%	0%
CCCCCC1(C)NC(=S)N(c2ccccc2)N1 (centres undefined)	35µM*	-4%	0%	-3	-5%	-2%
CS/C(N)=C(C#N)/C(C#N)=C(\N)SC	·	·	2%	1	17%	5%
Cc1ccc(Nc2nc(=O)c3cccnc3s2)cc1	-7%	2%	6%	3	0%	3%
CSCC[C@H](NC(=O)[C@H](CC(C)C)NC(=O)CNC(=O)[C@H](Cc1ccccc1)NC(=O)[C@H](Cc1ccccc1)NC(=O)[C@H](CCC(N)=O)NC(=O)[C@H](CCC(N)=O)NC(=O)[C@@H]1CCCN1C(=O)[C@H](CCCCN)NC(=O)[C@@H]1CCCN1C(=O)[C@@H](N)CCCN=C(N)N)C(N)=O	·	·	9%	·	0%	3%
CN1/C(=C\C(=O)COC(=O)c2ccc(O)c(O)c2)C(C)(C)c2ccccc21	10µM*	0%	9%	-1	-20%	-2%
COc1cccc2sc(NNC(=O)C3COc4ccccc4O3)nc12 (centres undefined)	-17%	-1%	-5%	-3	23%	-6%
CCOC(=O)c1ccc(N2C(=O)CC(Nc3ccc(O)cc3)C2=O)cc1 (centres undefined)	10µM*	·	-4%	7	-18%	-6%
C=CCn1c(SCC(=O)c2ccc(O)c(O)c2)nnc1-c1ccccc1OC	18µM*	-3%	-8%	-9	-7%	0%
COCCn1c(NC(=S)NC(=O)C23CC4CC(CC(C4)C2)C3)cc(=O)[nH]c1=O	-4%	·	2%	-4	0%	6%
O=c1c(O[C@@H]2O[C@H](CO)[C@H](O)[C@H](O)[C@H]2O)c(-c2ccc(O)c(O)c2)oc2cc(O)cc(O)c12	6.3µM*	-6%[15.4 µM]	?	-9	?	?
Cc1ccc(-c2nc3ncccn3c2Nc2ccccc2C)o1	?	-6%	-2%	-6	-11%	-4%
CC(C)OCCCNc1nc(-c2ccccc2)nc2ccccc12	-10%[76.3 µM]	·	·	·	1.8µM*	·
CCOc1cc2c3c(c1)C1(OCCO1)C(=O)N3C(C)(C)CC2C (centres undefined)	-4%	-6%	3%	-15	5%	0%
CN(C)c1ccc(NC(=O)N2CCOCC2)cc1	13µM*	2%	8%	2	7%	10%
COc1cccc(CNc2ccc(S(=O)(=O)Nc3nccs3)cc2)c1O	5.6µM*	-6%	9%	11	-25%	3%
O=C1CC(N(O)c2ccccc2)C(=O)N1c1ccc(Cl)c(Cl)c1 (centres undefined)	?	·	2%	-1	7%	-9%
Nc1ccc(-c2n[nH]c(=O)c3ccccc23)cc1N	18µM*	?	-5%	-10	-11%	-12%
Nc1nc(N2CCN(C(c3ccccc3)c3ccccc3)CC2)n[nH]1	?	4%	4%	1	-7%	-2%
SMILES	GAA glycogen	GAA inh	GLA spleen mod	GLA inh pH 4.5	N370S GC	GAA spleen mod
COc1ccc(N2CCN(C(=O)CSc3nnc(-c4cc5ccccc5cc4O)n3C)CC2)cc1	-14%	1%	-1%	4	8%	7%
CC/C=C\C[C@H](O)/C=C/C=C\C/C=C\C/C=C\CCCC(=O)O	·	·	-10%	1	-9%	-2%
CC(C)N1C(=O)CC(Nc2ccc(N3CCOCC3)cc2)C1=O (centres undefined)	25µM*	-6%	1%	-13	·	-2%
COc1ccc(C#CC2C=CC(Oc3cc(C)cc(C)c3)C(CO)O2)cc1 (centres undefined)	·	·	0%[17.5 µM]	·	-2%[12.8 µM]	2%[17.4 µM]
CCCCn1c(C)cc2cc(O)ccc21	32µM*	1%	-5%	-6	-2%	-5%
CS(=O)(=O)Nc1cccc(-c2nccc(-n3ccnc3)n2)c1	·	·	15%	-7	-6%	5%
Cc1cccc(NC(=S)N(CCCN2CCOCC2)Cc2cn(C)c3ccccc23)c1	6%	0%	-7%	5	7.9µM*	-8%
Cc1ccc(C(=O)NNc2nc3ccccc3nc2C(F)(F)F)cc1	16µM*	-3%	-1%	-6	-1%	-9%
Cc1ccc(CNC(=O)Nc2cccs2)cc1	28µM*	-6%	6%	-3	10%	-7%
Cc1cc(C)cc(N(CC(=O)Nc2cccc(C)c2C)S(=O)(=O)c2c(C)[nH]c(=O)[nH]c2=O)c1	12%[76.3 µM]	·	·	·	2.5µM*	·
Cc1ccc(-c2nc3ncccn3c2Nc2ccc3c(c2)OCCO3)o1	14µM*	-3%	4%	-3	-2%	-4%
CCC(=O)Nc1cccc(C(=O)N(Cc2ccccc2)Cc2ccccc2)c1	-3%[76.3 µM]	·	·	·	7.1µM*	·
O=c1c2ccccc2[nH]c2ccc(O)cc12	20µM*	·	·	·	-7%	·
Cc1cccc(N2CCN(CCNC(=O)Nc3ccc(Cl)cc3)CC2)c1C	-4%[76.3 µM]	·	·	·	·	·
CC(C)=C1C(=O)NN(c2ccc(F)c(Cl)c2)C1=O	25µM*	-1%	-12%	3	24%	1%
CCOC(=O)c1c(/N=C/c2cccc([N+](=O)[O-])c2O)sc2c1CCC2	-15%	-3%	-14%	-6	-9%	0%
CCOC(=O)CN(Cc1cc(OC)cc(N(C)C)c1OC)C(=O)C1CC(CO[Si](C)(C)C(C)(C)C)=CN1C(=O)OC(C)(C)C (centres undefined)	·	·	6%	·	-6%	-1%
Cc1cc(Nc2c(C)n(C)n(-c3ccccc3)c2=O)n2c(nc3ccccc32)c1C#N	14µM*	-9%	1%	-13	-12%	-1%
COc1ccc2[nH]cc(CCNc3nc(-c4ccoc4)nc4ccccc34)c2c1	·	·	1%	-10	16µM*	-12%

Source: PubChem
